The results in this text go back to PubChem BioAssay (NCATS).

In assay [1] the target is Rap guanine nucleotide exchange factor 3 (Homo sapiens) (UniProt O95398). Description: Confirmatory qHTS for antagonist of cAMP-regulated guanine nucleotide exchange factor 3 (EPAC1) (AID 1645880). Further: nearly all actives have a fitted effect of over 55% in size. Further: potency means the concentration at half of the fitted maximal effect.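 On activity, negative = inhibition: plate controls were DMSO only for no effect and full effect of the ATA control for full effect.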 The note with it: EPAC1 Rap1B-BODIPY-GDP exchange, fluorescence; activity, negative = inhibition: at 115 µM (top of the series). Put shortly:
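Nucleotide exchange uses 100 nM EPAC1, 250 nM RAP1B-BODIPY-GDP and 50 uM GDP, with compounds in a concentration-titration series. After 5 min at room temperature, fluorescence (480 nm ex/540 nm em) is read every 5 min for 30 min. Data are normalized to control ATA and DMSO.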

Assay [2] shares this target. The assay is described as follows: Confirmatory qHTS for agonist of cAMP-regulated guanine nucleotide exchange factor 3 (EPAC1) (AID 1645881). Further: nearly all actives have a fitted effect of over 75% in size. Further: potency means the concentration at half of the fitted maximal effect.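 On activation: EPAC1 catalysed release of BODIPY-GDP from Rap1B seen as fluorescence loss; 100% = effect of cAMP agonist control.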
In assay [3] the target is Rap guanine nucleotide exchange factor 4 (Homo sapiens) (UniProt Q8WZA2). Description: Confirmatory qHTS for agonist of cAMP-regulated guanine nucleotide exchange factor 4 (EPAC2) (AID 1645884).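 Further: nucleotide exchange releases bodipy-GDP from Rap1 and this lowers its fluorescence; nearly all actives have a fitted effect of over 65% in size.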 Further: potency means the concentration at half of the fitted maximal effect. On activation: on the % scale 0 is the no-effect control and ±100 the full control effect.
Assay [4] has as its target Rap guanine nucleotide exchange factor 3 (Homo sapiens) (UniProt O95398). Description: Counterscreen qHTS for antagonist of cAMP-regulated guanine nucleotide exchange factor 3 (EPAC1) (AID 1645888).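 Further: fluorescence loss as bound BODIPY-GDP is released from Rap1B; % of control where 0% means no effect.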 Put shortly: (§1)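 Rap1B-BODIPY-GDP 250 nM + GDP 50 uM; cpds 7-pt, final 9.74 nM–152 uM (activator mode) or from 7.32 nM upwards (inhibitor mode); RT; FI 480/540 nm at 5 and 30 min, then ± cAMP, reread.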

The target is the same in assay [5]. The assay is described as follows: Counterscreen qHTS for agonist of cAMP-regulated guanine nucleotide exchange factor 3 (EPAC1) (AID 1645889). Further: nearly all actives have a fitted effect of over 40% in size. Further: potency means the concentration at half of the fitted maximal effect. On activation: % of control where 0% means no effect. The procedure, abridged: as §1

Inconclusive results are not listed. A number with no mark means an inactive call. Calls of active or inactive are those of the source. The call rests on the fitted dose curve; in most records, active means well fitted curve in the direction sought with a large enough effect; inconclusive means small, poorly fitted or top-dose-only effect, or another doubt; inactive means no such curve, though single readings can be large; an effect the other way counts as inactive or inconclusive.

Sequence of Rap guanine nucleotide exchange factor 4 (Homo sapiens) (Q8WZA2 whole entry, looked up): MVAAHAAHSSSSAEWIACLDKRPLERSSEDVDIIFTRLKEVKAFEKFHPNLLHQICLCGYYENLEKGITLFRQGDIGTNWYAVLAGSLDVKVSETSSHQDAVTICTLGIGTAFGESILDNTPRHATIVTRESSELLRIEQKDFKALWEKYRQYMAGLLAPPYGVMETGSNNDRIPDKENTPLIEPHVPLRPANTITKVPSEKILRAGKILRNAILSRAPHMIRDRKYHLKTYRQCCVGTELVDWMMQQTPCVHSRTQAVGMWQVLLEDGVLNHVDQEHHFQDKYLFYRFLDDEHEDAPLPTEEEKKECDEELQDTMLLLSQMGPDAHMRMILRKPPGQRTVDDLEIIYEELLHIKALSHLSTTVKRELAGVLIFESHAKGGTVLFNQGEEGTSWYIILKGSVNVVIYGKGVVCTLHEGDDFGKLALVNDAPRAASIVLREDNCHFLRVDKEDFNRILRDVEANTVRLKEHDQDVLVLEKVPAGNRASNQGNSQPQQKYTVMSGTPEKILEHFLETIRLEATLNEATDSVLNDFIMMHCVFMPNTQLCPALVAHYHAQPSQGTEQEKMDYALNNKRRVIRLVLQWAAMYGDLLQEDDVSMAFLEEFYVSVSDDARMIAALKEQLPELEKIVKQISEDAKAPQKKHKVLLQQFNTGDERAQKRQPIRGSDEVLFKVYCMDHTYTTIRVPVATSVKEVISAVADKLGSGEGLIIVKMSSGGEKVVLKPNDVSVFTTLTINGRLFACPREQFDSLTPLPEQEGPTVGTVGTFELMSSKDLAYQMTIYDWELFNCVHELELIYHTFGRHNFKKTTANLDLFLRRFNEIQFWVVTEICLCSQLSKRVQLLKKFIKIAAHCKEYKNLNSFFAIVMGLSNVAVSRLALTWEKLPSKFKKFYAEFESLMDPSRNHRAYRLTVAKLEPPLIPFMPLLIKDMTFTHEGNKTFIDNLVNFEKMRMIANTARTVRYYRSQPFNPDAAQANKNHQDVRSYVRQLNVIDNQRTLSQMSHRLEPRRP
Sequence of Rap guanine nucleotide exchange factor 3 (Homo sapiens) (O95398 whole entry, looked up): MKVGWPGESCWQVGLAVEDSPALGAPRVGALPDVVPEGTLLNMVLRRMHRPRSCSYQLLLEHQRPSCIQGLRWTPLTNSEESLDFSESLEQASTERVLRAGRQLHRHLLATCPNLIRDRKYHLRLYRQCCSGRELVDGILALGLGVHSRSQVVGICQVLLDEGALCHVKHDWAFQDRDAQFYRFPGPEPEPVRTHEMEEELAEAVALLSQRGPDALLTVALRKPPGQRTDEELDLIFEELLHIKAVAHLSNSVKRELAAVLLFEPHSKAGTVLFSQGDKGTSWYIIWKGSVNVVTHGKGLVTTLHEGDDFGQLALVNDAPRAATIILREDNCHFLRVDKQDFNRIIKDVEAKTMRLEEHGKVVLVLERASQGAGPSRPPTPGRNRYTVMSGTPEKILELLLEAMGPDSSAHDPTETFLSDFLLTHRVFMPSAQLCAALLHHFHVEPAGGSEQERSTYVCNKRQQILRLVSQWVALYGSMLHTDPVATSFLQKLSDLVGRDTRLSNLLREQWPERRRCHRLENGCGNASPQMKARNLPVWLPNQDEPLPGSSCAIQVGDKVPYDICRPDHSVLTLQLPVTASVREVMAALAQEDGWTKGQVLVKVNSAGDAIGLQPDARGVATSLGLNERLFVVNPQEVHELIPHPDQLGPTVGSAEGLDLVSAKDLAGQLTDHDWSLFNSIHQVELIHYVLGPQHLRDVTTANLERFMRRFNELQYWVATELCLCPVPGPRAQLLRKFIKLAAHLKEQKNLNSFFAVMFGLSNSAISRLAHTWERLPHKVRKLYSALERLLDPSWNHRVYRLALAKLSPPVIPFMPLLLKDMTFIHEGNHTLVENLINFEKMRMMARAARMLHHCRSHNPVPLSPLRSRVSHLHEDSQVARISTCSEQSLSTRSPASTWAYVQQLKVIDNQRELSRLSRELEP

`O=C(Nc1ccccc1Cc1ccccc1)c1ccccc1NS(=O)(=O)c1ccc(Cl)s1`: in assay [1], the Potency was 22.4 µM (active). Besides, in assay [2], the Potency entry was “inactive”. In addition, the activation was 8.53% [at 17.1 µM, percent relative to cAMP agonist control] in assay [3] and 8.31% [at 30.8 µM] in assay [5]. Also, the activity change, negative = inhibition in assay [4] was -15.4% [at 30.8 µM].
As to `Cc1cc(C)n(Cc2ccc(C(=O)N/N=C/c3ccc(-c4ccc([N+](=O)[O-])cc4)o3)o2)n1`, the Potency in assay [1] is 47.8 µM (active). Further, the Potency result in assay [2], in assay [3], in assay [4] and in assay [5] was “inactive” throughout.
On to `CCOC(=O)c1c(NC(=O)/C=C/c2ccc3c(c2)OCO3)sc(C)c1CC`, for which the Potency result in assay [1], in assay [2], in assay [3], in assay [4] and in assay [5] was “inactive” throughout.
In the case of `CCCc1cc(=O)oc2cc(C)cc(OCC(=O)N[C@@H](CSCc3ccccc3)C(=O)O)c12`, the Potency entry in assay [1], in assay [2], in assay [3], in assay [4] and in assay [5] was “inactive” each time.
For `CC(=O)CCc1oc2ccccc2c1-c1ccccc1`, the Potency result in assay [1] and in assay [2] was “inactive” in each case. Further, the activation was 6.69% [at 17.1 µM, percent relative to cAMP agonist control] in assay [3] and -0.404% [at 30.8 µM] in assay [5]. The activity change, negative = inhibition in assay [4] is -10.9% [at 30.8 µM].
For the compound `O=C(CS(=O)(=O)c1ccccc1)c1cc2cc(F)ccc2oc1=O`, the Potency in assay [1] is 75.7 µM (active). Besides, the Potency result in assay [2], in assay [3], in assay [4] and in assay [5] was “inactive” each time.
For `COc1ccccc1Oc1ncnc2c1oc1ccccc12`, the Potency result in assay [1] and in assay [2] was “inactive” each time. Moreover, the activation in assay [3] is -4.43% [at 17.1 µM, percent relative to cAMP agonist control]; in assay [5] it was 5.04% [at 30.8 µM]. The activity change, negative = inhibition in assay [4] was 7.03% [at 30.8 µM].
As for `COc1ccc(C2N(c3ccc(Cl)cc3)N=C(C(C)=O)N(C)N2C(C)=O)cc1` (stereo not given), the Potency result in assay [1] and in assay [2] was “inactive” in each case. Moreover, the activation is 11.9% [at 17.1 µM, percent relative to cAMP agonist control] in assay [3] and 29.6% [at 30.8 µM] in assay [5]. The activity change, negative = inhibition in assay [4] is -11.6% [at 30.8 µM].
On to `O=C1C=CC(=O)c2c(O)c(N3CCN(CCO)CC3)c(Cl)c(O)c21`, for which the Potency in assay [1] is 37.9 µM (active). For the same compound, the Potency entry in assay [2], in assay [3], in assay [4] and in assay [5] was “inactive” throughout.
Regarding `COc1ccc(C(=O)n2c(-c3ccco3)nc3ccccc32)cc1`, the Potency entry in assay [1] and in assay [2] was “inactive” in each case. For the same compound, the activation in assay [3] is 7.17% [at 17.1 µM, percent relative to cAMP agonist control]; in assay [5] it was 10% [at 30.8 µM]. In addition, in assay [4], the activity change, negative = inhibition was -27.8% [at 30.8 µM].
`COc1ccccc1C1CCN(c2ccc(CO)cc2[N+](=O)[O-])CC1`: the Potency result in assay [1], in assay [2], in assay [3], in assay [4] and in assay [5] was “inactive” each time.
Take `COCCn1c(SCc2ccccc2F)nc2ccccc2c1=O`: the Potency result in assay [1] and in assay [2] was “inactive” in each case. Also, the activation in assay [3] was 4.59% [at 17.1 µM, percent relative to cAMP agonist control]; in assay [5], 12.3% [at 30.8 µM]. Also, the activity change, negative = inhibition in assay [4] is -6.24% [at 30.8 µM].
For the compound `COc1ccc(-c2csc(NC(=O)c3ccc(C(C)(C)C)cc3)c2C(=O)O)cc1`, the Potency in assay [1] is 37.9 µM (active). Moreover, the Potency result in assay [2], in assay [3], in assay [4] and in assay [5] was “inactive” in each case.
`CCOc1ccc(C(=O)NCC(=O)Nc2ncccc2C)cc1OCC`: the Potency result in assay [1], in assay [2], in assay [3], in assay [4] and in assay [5] was “inactive” in each case.
For `O=C1C(=Cc2ccccc2Cl)CCc2ccccc21`, the Potency result in assay [1], in assay [2], in assay [3], in assay [4] and in assay [5] was “inactive” each time.
With `CS/C(Nc1cc(Cl)ccc1Cl)=C(/C#N)C(=O)c1ccco1`, in assay [1], the Potency was 67.5 µM (active). Besides, the Potency entry in assay [2], in assay [3], in assay [4] and in assay [5] was “inactive” each time.
In the case of `CCOC(=O)c1c(-c2ccccc2)oc2ccc(OCC)cc12`, the Potency entry in assay [1], in assay [2], in assay [3], in assay [4] and in assay [5] was “inactive” in each case.
Regarding `Cc1ccc(S(=O)(=O)Nc2ccc3ccccc3c2[N+](=O)[O-])cc1`, in assay [1], the Potency is 75.7 µM (active). Also, the Potency result in assay [2], in assay [3], in assay [4] and in assay [5] was “inactive” in each case.
In the case of `Cc1cc(/C=C2\SC(=S)NC2=O)c(C)n1-c1ccc(O)cc1`, the Potency in assay [1] was 84.9 µM (active). For the same compound, the Potency result in assay [2], in assay [3], in assay [4] and in assay [5] was “inactive” in each case.
In the case of `Cc1cc2ccccc2cc1C(=O)c1ccccc1`, the Potency entry in assay [1] and in assay [2] was “inactive” throughout. The activation in assay [3] is 3.89% [at 17.1 µM, percent relative to cAMP agonist control]; in assay [5], 5.51% [at 30.8 µM]. Besides, the activity change, negative = inhibition in assay [4] was -19.3% [at 30.8 µM].
As for `Cc1ccc2nc(N3C(=O)C(O)=C(C(=O)c4ccc(C)o4)C3c3ccc(O)cc3)sc2c1` (stereo not given), the Potency in assay [1] was 37.9 µM (active). The Potency result in assay [2], in assay [3], in assay [4] and in assay [5] was “inactive” each time.
Turning to `Oc1ccc(/C=N/Nc2ncnc3nc[nH]c23)cc1`, the Potency result in assay [1] and in assay [2] was “inactive” throughout. Also, the activation in assay [3] is -0.35% [at 17.1 µM, percent relative to cAMP agonist control]; in assay [5], 4.78% [at 30.8 µM]. Also, the activity change, negative = inhibition in assay [4] was 4.9% [at 30.8 µM].
Consider `O=C(CN1CCCC1)Nc1ccccc1Sc1ccc(Cl)cc1`, for which the Potency entry in assay [1], in assay [2], in assay [3], in assay [4] and in assay [5] was “inactive” throughout.
For `O=C1c2cccc3c(N4CCCCC4)ccc(c23)C(=O)N1c1cccc(O)c1`, the Potency entry in assay [1] and in assay [4] was “inactive” in each case. Moreover, the values for the Potency in assay [2], in assay [3] and in assay [5] were 100 µM (active), 112 µM (active) and 50.1 µM (active), respectively.
